# Reference: PubChem BioAssay (Tox21)
# Several values for one entry are separate records, joined by “and”; a condition that tells them apart may be missing. Equal values may be shown once. Inconclusive results are not listed. Where a call stands in place of a potency, no number is given. A structure can be active in one record and inactive in another. Activity calls are given as the source filed them. Unless noted, calls follow the shape of the dose curve; as a rule, active = well fitted curve in the direction sought with a large enough effect in the repeat runs; inconclusive = weak or mixed curves; inactive = no such curve, though single readings can be large; an effect the other way counts as inactive or inconclusive.
# How the values were obtained:
# [1] = qHTS assay to identify aromatase inhibitors - cell viability counter screen (AID 743084);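 also: cells stimulated with testosterone during compound exposure; nearly all actives have a fitted effect of over 55% in size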; also: potency is read from the fitted curve at half-maximal effect
# [2] = biological target: Aryl hydrocarbon receptor (Homo sapiens) (UniProt P35869); assay: qHTS assay to identify small molecule that activate the aryl hydrocarbon receptor (AhR) signaling pathway (AID 743085); also: nearly all actives have a fitted effect of over 15% in size; also: potency is read from the fitted curve at half-maximal effect;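 as to activation: HG2L7.5c1 human HepG2 liver cells with stably integrated DRE-driven firefly reporter; series mostly up to about 70 µM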
# Aryl hydrocarbon receptor (Homo sapiens), sequence (P35869 whole entry, looked up): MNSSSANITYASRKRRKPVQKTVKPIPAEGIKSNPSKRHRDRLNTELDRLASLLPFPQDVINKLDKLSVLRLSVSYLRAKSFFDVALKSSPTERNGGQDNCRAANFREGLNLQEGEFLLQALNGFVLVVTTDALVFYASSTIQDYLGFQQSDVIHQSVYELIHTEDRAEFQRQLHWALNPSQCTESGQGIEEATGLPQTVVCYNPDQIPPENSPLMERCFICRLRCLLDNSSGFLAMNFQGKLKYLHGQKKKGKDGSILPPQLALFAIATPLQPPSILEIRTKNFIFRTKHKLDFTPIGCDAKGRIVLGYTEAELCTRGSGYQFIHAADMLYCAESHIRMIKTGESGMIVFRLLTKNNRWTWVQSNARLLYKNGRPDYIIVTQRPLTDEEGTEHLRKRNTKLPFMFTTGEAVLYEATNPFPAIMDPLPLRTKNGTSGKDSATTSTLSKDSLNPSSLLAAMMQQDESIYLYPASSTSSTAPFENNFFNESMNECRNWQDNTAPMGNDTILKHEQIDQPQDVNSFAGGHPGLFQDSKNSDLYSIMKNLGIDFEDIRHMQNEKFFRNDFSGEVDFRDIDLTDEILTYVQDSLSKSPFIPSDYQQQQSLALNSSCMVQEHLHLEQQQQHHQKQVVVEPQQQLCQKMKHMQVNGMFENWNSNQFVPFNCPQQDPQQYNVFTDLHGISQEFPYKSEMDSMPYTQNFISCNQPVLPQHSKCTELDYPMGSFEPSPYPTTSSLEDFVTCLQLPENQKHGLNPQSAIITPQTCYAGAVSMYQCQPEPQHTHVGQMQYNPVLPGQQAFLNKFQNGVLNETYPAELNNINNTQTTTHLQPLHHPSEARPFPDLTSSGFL
# Procedure, shortened: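 Measured in HG2L7.5c1 cells: CellTiter-Fluor signal (30 min incubation, 37C) for viability, then luciferase luminescence (30 min, room temperature). Compound contact time was 24 h at 37C, following a 5 h pre-incubation.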
# [3] = qHTS assay to identify small molecule that activate the aryl hydrocarbon receptor (AhR) signaling pathway - cell viability counter screen (AID 743086);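 also: HepG2 liver cells carrying the AhR DRE luciferase reporter; series mostly up to about 70 µM; nearly all actives have a fitted effect of over 45% in size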
# Procedure, shortened: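 HepG2-AhR-luc (HG2L7.5c1) cells, 4000/well, treated 24 h at 37 C with compound; viability measured as CellTiter-Fluor fluorescence after 30 min in the same wells as the luciferase read.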
# [4] = biological target: Peroxisome proliferator-activated receptor gamma (Homo sapiens) (UniProt P37231); assay: qHTS assay to identify small molecule agonists of the peroxisome proliferator-activated receptor gamma (PPARg) signaling pathway (AID 743094; active = well fitted activation curve with a large enough effect in the signal ratio in the repeat runs, not every such curve was filed as active; the % refers to the signal ratio)
# Peroxisome proliferator-activated receptor gamma (Homo sapiens), sequence (P37231 whole entry, looked up): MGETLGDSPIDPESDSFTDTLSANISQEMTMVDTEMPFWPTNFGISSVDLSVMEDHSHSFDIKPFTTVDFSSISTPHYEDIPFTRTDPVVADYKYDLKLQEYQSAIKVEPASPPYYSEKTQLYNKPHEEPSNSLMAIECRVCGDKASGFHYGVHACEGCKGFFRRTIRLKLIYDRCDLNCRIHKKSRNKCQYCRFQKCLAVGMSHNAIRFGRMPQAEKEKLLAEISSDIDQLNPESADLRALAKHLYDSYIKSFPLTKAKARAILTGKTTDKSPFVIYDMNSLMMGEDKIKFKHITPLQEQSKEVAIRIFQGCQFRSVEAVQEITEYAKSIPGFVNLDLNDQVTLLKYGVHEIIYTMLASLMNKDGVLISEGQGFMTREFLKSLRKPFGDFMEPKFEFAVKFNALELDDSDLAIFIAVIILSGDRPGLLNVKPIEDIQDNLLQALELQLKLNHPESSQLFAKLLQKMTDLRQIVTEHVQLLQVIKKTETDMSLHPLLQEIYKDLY
# Procedure, shortened: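 Cell-based bla reporter, HEK293H background, PPARg-driven UAS. Pre-incubation 5 h, 37C, 5% CO2. Compound 17 h, 37C. Substrate 1 h RT; fluorescence.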
# [5] = biological target: Peroxisome proliferator-activated receptor gamma (Homo sapiens) (UniProt P37231); assay: qHTS assay to identify small molecule antagonists of the peroxisome proliferator-activated receptor gamma (PPARg) signaling pathway (AID 743191; calls by dose curve; also: series mostly up to about 63 µM; nearly all actives have a fitted effect of over 30% in size)
# Procedure, shortened: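 GeneBLAzer PPARg UAS-bla HEK293H cells, 5 h post-plating, exposed to compounds 17 h at 37C. LiveBLAzer B/G FRET substrate added for 1 h at room temperature; beta-lactamase reporter read by fluorescence intensity.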
# [6] = qHTS assay to identify small molecule antagonists of the peroxisome proliferator-activated receptor gamma (PPARg) signaling pathway - cell viability counter screen (AID 743194); also: nearly all actives have a fitted effect of over 55% in size
# Procedure, shortened: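 Cytotoxicity counter screen in PPARg-bla HEK293H cells, same wells as reporter assay. Compounds plus 50 nM rosiglitazone (final) for 17 h at 37 C, then viability read by CellTiter-Glo luminescence.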
# [7] = qHTS assay for small molecule agonists of the antioxidant response element (ARE) signaling pathway (AID 743202; active = well fitted activation curve with a large enough effect in the signal ratio in the repeat runs, not every such curve was filed as active; the % refers to the signal ratio)
# Procedure, shortened: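 HepG2 ARE-bla cells; 16 h treatment at 37 C; FRET-based beta-lactamase fluorescence read after 2 h substrate incubation at room temperature.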
# [8] = qHTS assay for small molecule agonists of the antioxidant response element (ARE) signaling pathway - cell viability counter screen (AID 743203; calls by dose curve; also: nearly all actives have a fitted effect of over 55% in size)
# Procedure, shortened: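 Measured in the same wells as the beta-lactamase ARE reporter, this read-out is CellTiter-Glo luminescence from HepG2 ARE-bla cells given compounds for 16 hrs.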
# [9] = qHTS assay for small molecule activators of the heat shock response signaling pathway - cell viability counter screen (AID 743209); also: nearly all actives have a fitted effect of over 50% in size
# Procedure, shortened: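 Same-well multiplex: after 2.5 h room-temperature incubation with LiveBLAzer B/G substrate and fluorescence reading, CellTiter-Glo reagent was added to HSE-bla HeLa cells that had received compound for 5 h at 37 C; luminescence read after 30 min.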
# [10] = qHTS assay for small molecule activators of the heat shock response signaling pathway (AID 743210; active = well fitted activation curve with a large enough effect in the signal ratio in the repeat runs, with a control signal flat, not every such curve was filed as active; the % refers to the signal ratio; also: potency is read from the fitted curve at half-maximal effect;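 as to activation: HeLa cells with beta-lactamase reporter driven by heat shock elements; series mostly up to about 63 µM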)
# Procedure, shortened: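 Following overnight attachment, HSE-bla HeLa cells received test compounds for 5 h at 37 C; beta-lactamase activity was then detected via FRET substrate fluorescence.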
Compound,Potency [1],Potency [2],Potency [3],Potency [4],Potency [5],Potency [6],Potency [7],Potency [8],Potency [9],Potency [10]
NC(=S)NC(N)=S,inactive,inactive,inactive,inactive,inactive,inactive,inactive,inactive,inactive,34.7 µM (active)
Nc1ccc(Oc2ccc(Cl)cc2)cc1,inactive,inactive,inactive,inactive,inactive,inactive,,inactive,inactive,inactive
CCO[Si](OCC)(OCC)OCC,inactive,inactive,inactive,inactive,inactive,inactive,inactive,inactive,,inactive
ClCCl,inactive,inactive,inactive,inactive,inactive,inactive,inactive,inactive,inactive,inactive
CC(C)(c1cc(Br)c(OCC(Br)CBr)c(Br)c1)c1cc(Br)c(OCC(Br)CBr)c(Br)c1 (centres undefined),inactive,inactive,inactive,inactive,inactive,inactive,inactive,inactive,inactive,inactive
CCc1ccc(Br)cc1,inactive,inactive,inactive,inactive,inactive,inactive,inactive,inactive,inactive,inactive
CCOC(=O)NNc1ccc(N(CC)CC(C)O)nn1 (centres undefined),inactive,inactive,inactive,inactive,inactive,inactive,inactive,inactive,inactive,inactive
O=C1C(c2[nH]c3ccc(S(=O)(=O)O)cc3c2O)=Nc2ccc(S(=O)(=O)O)cc21,inactive,inactive,inactive,inactive,inactive,inactive,,inactive,inactive,inactive
CCCNCCC,inactive,inactive,inactive,inactive,inactive,inactive,inactive,inactive,inactive,inactive
C[C@@H](O)[C@H](N)C(=O)O,inactive,inactive,inactive,inactive,inactive,inactive,inactive,inactive,inactive,inactive
COc1ccc(-c2coc3cc(O)ccc3c2=O)cc1,inactive,6.86 µM (active),inactive,inactive,inactive,inactive,,inactive,,
Clc1sc(Cl)c(Cl)c1Cl,inactive,inactive,inactive,inactive,inactive,inactive,inactive,,,inactive
OC[C@H]1O[C@H](O[C@H]2O[C@H](CO)[C@@H](O)[C@H](O)[C@H]2O)[C@H](O)[C@@H](O)[C@@H]1O,inactive,inactive,inactive,inactive,inactive,inactive,inactive,inactive,inactive,
CC[N+](CC)(CC)CCOC(=O)C(C1CCCC1)C1CCCC1,inactive,inactive,inactive,inactive,inactive,inactive,,inactive,inactive,inactive
c1ccc(SSc2ccccc2)cc1,inactive,inactive,inactive,inactive,inactive,inactive,inactive,inactive,inactive,
CC[N+](CC)(CC)CCOc1ccc(/C=C/c2ccccc2)cc1,inactive,inactive,inactive,inactive,inactive,inactive,,inactive,inactive,inactive
Cc1cc(C(C)(C)C)cc(C)c1CC1=NCCN1,inactive,inactive,inactive,inactive,inactive,inactive,inactive,inactive,inactive,inactive
CCC(COC(=O)CCS)(COC(=O)CCS)COC(=O)CCS,inactive,inactive,inactive,inactive,inactive,inactive,,inactive,inactive,
Cc1ccc(C(C)C)cc2c(C)ccc1-2,inactive,inactive,inactive,inactive,inactive,inactive,,inactive,inactive,inactive
CC(CCc1ccccc1)NCC(O)c1ccc(O)c(C(N)=O)c1 (centres undefined),inactive and 13.7 µM (active),inactive,inactive,inactive,inactive,inactive,,inactive,,
CC(C)(C)C1CCC(=O)CC1,inactive,inactive,inactive,inactive,inactive,inactive,inactive,inactive,,
Cc1ccc(-c2ccccc2)cc1,inactive,inactive,inactive,inactive,inactive,inactive,inactive,inactive,,inactive
